From PubChem BioAssay
In the library only some 21% were active in any assay of this set; here they are far more common.
Gal4-VP16 FLuc – inhibits Gal4-VP16 luciferase reporter, ROR gamma counter-screen; Potency, µM (titrated, usually from 53.6 µM), inactives show at the top dose activity, negative = inhibition, hits mostly inhibitors; 3.5% of 310,000 active; Drosophila S2 Gal4-VP16 UAS-luciferase, luminescence, 20 h;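 also: Gal4-VP16 expression switched on by copper sulfate through the metallothionein promoter; potency is read from the fitted curve at half-maximal effect; nearly all actives have a fitted effect of over 50% in size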
ELG1 DNA repair – blocks ELG1-dependent DNA repair in HEK293T cells; HEK293T ELG1-luciferase reporter, luminescence, 16 h; DNA damage induced by 5-fluorouridine; Potency, µM (highest dose often 46.1 µM), inactives show at the highest dose activity change, negative = inhibition, most hits filed as inhibitors; 2.3% of 330,000 active; AID 504467; also: potency is read from the fitted curve at half-maximal effect; nearly all actives have a fitted effect of over 55% in size
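Quantitative HTS, concentration-response format. 2,000 cells/well co-treated with 5-fluorouridine and compound, 16 hr in 5% CO2 at 37 °C; ONE-Glo luminescence read after 30 min.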
RORgamma inh – ROR gamma (mouse) transcription inhibition | 5.4% of 310,000 active | Potency, µM (highest dose often 53.6 µM), inactives show top-dose activity change, negative = inhibition, usual class: inhibitors | P51450 | Drosophila S2 Gal4-RORgamma UAS-luciferase reporter, 20 h | AID 2551; also: potency is read from the fitted curve at half-maximal effect; nearly all actives have a fitted effect of over 60% in size
Target sequence (P51450 whole entry, looked up, the tested form may be a part): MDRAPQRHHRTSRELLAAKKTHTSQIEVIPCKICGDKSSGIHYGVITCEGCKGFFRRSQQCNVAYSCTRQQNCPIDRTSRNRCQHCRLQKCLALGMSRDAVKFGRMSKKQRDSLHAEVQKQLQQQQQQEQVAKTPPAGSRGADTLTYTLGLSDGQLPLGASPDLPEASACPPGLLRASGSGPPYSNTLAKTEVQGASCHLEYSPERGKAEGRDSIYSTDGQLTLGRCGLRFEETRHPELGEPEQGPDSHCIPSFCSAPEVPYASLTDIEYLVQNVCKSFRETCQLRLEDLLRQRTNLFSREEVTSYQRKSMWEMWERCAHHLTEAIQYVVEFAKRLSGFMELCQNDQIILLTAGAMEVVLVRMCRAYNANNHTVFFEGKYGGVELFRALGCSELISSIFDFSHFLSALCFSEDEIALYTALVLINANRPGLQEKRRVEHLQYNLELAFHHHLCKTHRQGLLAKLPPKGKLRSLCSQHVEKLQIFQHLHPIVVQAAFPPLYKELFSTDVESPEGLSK
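Stable Schneider cell line, Gal4 DNA-binding domain fused to ROR gamma, UAS-luciferase. Cmpd 1 hr RT → CuSO4 700 uM final → 20 hr RT → luciferase reagent 10 min → luminescence.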
DT40 TDP1 CPT – growth inhibition of DT40 Tdp1-/-;hTDP1 cells with camptothecin (screen for TDP1 inhibitors); Potency, µM (series often up to 46.2 µM), for inactives: at the top dose activity change, negative = growth inhibition, actives largely listed as inhibitors; AID 686979; 12% of 420,000 active; chicken DT40 Tdp1-/-;hTDP1 cells + 20 nM CPT, ATP luminescence, 48 h; also: potency is read from the fitted curve at half-maximal effect; nearly all actives have a fitted effect of over 55% in size
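Chicken DT40 Tdp1-/- cells stably complemented with human TDP1 were seeded at 400 cells/well in medium containing 20 nM camptothecin, exposed to pin-transferred compounds, and grown at 37 °C for at least 48 hr. Viability was read as ATP luminescence.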
TDP1 cell noCPT – qHTS for Inhibitors of human tyrosyl-DNA phosphodiesterase 1 (TDP1): qHTS in cells in absence of CPT | Potency, µM (highest dose often 46.2 µM), for inactives: at the highest dose activity change, negative = growth inhibition, actives largely listed as inhibitors | DT40 Tdp1-/- hTDP1 cells, no CPT, ATP luminescence, 48 h | 15% of 420,000 active; also: potency is read from the fitted curve at half-maximal effect; nearly all actives have a fitted effect of over 55% in size
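No-CPT arm: Tdp1-/-;hTDP1 DT40 cells (400/well) plus compounds, incubated ≥48 hr at 37 °C. Readout CellTiter-Glo luminescence.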
IL1B secr inh – blocks inflammasome-driven IL-1 beta release; THP-1 LPS/ATP IL-1B secretion, AlphaLISA, 16 h; active compounds read low; activity change, % at 57.5 µM; 4.7% of 360,000 active; AID 743279; in the data active = activity change below about -50%; inconclusive = mostly about -30% to -49%
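Secreted IL-1B measured by AlphaLISA bead assay after 16 h compound exposure of THP-1 cells; compounds (final up to 57.5 uM) added 1 h before LPS (250 ng/mL) and ATP (1.25 mM) stimulation; lower signal means less secretion.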
* hit, by the source's call; [ ] = dose if it differs, or a comment. Unless noted, calls follow the shape of the dose curve; as a rule, active = well fitted curve in the direction sought with a large enough effect; inconclusive = small, poorly fitted or top-dose-only effect, or another doubt; inactive = no such curve, though single readings can be large; an effect the other way counts as inactive or inconclusive. % is scaled to controls: 0 for no effect and ±100 for the full control effect.

What do the screens show for `CN1C(=O)[C@H]2[C@@H](c3ccc(C(F)(F)F)cc3)N[C@]3(CCCN(Cc4ccc(Br)cc4)C3=O)[C@H]2C1=O`?
DT40 TDP1 CPT: 14.6µM*; TDP1 cell noCPT: 16.4µM*; IL1B secr inh: -18.7

Results for Cc1[nH]c2ccccc2c1/C=C(\C#N)C(=O)NCc1ccccc1 ?
Gal4-VP16 FLuc: -13.4%; ELG1 DNA repair: -10.7%; RORgamma inh: 21.2%; DT40 TDP1 CPT: inconclusive; TDP1 cell noCPT: inconclusive; IL1B secr inh: 0.0

What do the screens show for `Cc1ccc(C#CC[N+]2(CC#Cc3ccc(C)cc3)CCCCC2)cc1`?
Gal4-VP16 FLuc: 7.08µM*; ELG1 DNA repair: 11.6µM*; RORgamma inh: inconclusive; DT40 TDP1 CPT: 0.461µM*; TDP1 cell noCPT: 0.0291µM*; IL1B secr inh: -86.0*

How did Cc1cc(C)c(/C=C/c2onc(C)c2S(=O)(=O)N2CCC(C(=O)N3CCN(c4ccccc4)CC3)CC2)c(C)c1 do in these assays?
DT40 TDP1 CPT: 16.4µM*; TDP1 cell noCPT: 13µM*

Results for CNc1ccc(Br)cc(C(=O)/C=C/c2cccc(OC)c2)c1=O ?
Gal4-VP16 FLuc: inconclusive; ELG1 DNA repair: inconclusive; RORgamma inh: inconclusive; DT40 TDP1 CPT: 13µM*; TDP1 cell noCPT: 7.31µM*; IL1B secr inh: -100.9*

What do the screens show for `CC(=O)N(C)C1=C(N2CCOCC2)C(=O)c2ccccc2C1=O`?
Gal4-VP16 FLuc: inconclusive; ELG1 DNA repair: inconclusive; RORgamma inh: 8.91µM*; DT40 TDP1 CPT: 0.184µM*; TDP1 cell noCPT: 0.164µM*; IL1B secr inh: -93.9*

Results for CCCCN(CC)CCNC(=O)c1cc2c(-c3ccc(Cl)cc3)nn(C)c2s1 ?
Gal4-VP16 FLuc: -10.9%; ELG1 DNA repair: inconclusive; RORgamma inh: -29.6%; DT40 TDP1 CPT: inconclusive; TDP1 cell noCPT: inconclusive; IL1B secr inh: -97.2*

What do the screens show for `CCCn1nnc(NC(=S)NC(=O)c2ccc(-c3ccc(Br)cc3)o2)n1`?
Gal4-VP16 FLuc: 2.51µM*; ELG1 DNA repair: -5.8%; RORgamma inh: 0.794µM*; DT40 TDP1 CPT: inconclusive; TDP1 cell noCPT: inconclusive; IL1B secr inh: 16.7

Results for CCC12CN3CC(CC)(CN(C1)C3c1cccc(OC)c1O)C2=O (stereo not drawn) ?
DT40 TDP1 CPT: -28.6%; TDP1 cell noCPT: inconclusive

What do the screens show for `O=C(CCC(=O)N(CC(=O)NC1CCCCC1)Cc1cccs1)Nc1ccccn1`?
Gal4-VP16 FLuc: 4.4%; ELG1 DNA repair: -3.2%; RORgamma inh: 18.9%; DT40 TDP1 CPT: 8.8%; TDP1 cell noCPT: -0.7%; IL1B secr inh: 17.8

Results for Cc1ccc(CNc2ncnc3[nH]ncc23)cc1 ?
DT40 TDP1 CPT: inconclusive; TDP1 cell noCPT: inconclusive; IL1B secr inh: -8.3

How did CCN1C(=O)[C@H]2[C@H]3[C@H](O)[C@H](O)C/C(=N/NC(=O)OCc4ccc(OC)cc4)[C@H]3CC[C@@H]2C1=O do in these assays?
Gal4-VP16 FLuc: -6.3%[10 µM]; RORgamma inh: -25.4%[10 µM]

What do the screens show for `COc1ccccc1OCC(=O)NNC(=O)c1cnccn1`?
Gal4-VP16 FLuc: -2.9%; ELG1 DNA repair: 2.4%; RORgamma inh: 11.2µM*; DT40 TDP1 CPT: inconclusive; TDP1 cell noCPT: inconclusive; IL1B secr inh: 24.3

What do the screens show for `COc1ccc(NC(C)C(=O)N/N=C/c2ccccc2OCc2cccc(Br)c2)cc1` (stereo not drawn)?
Gal4-VP16 FLuc: 13.8%; ELG1 DNA repair: -24.5%; RORgamma inh: 2.7%; DT40 TDP1 CPT: inconclusive; TDP1 cell noCPT: inconclusive; IL1B secr inh: -63.8*

What do the screens show for `COc1ccc2oc(C(=O)OCC(=O)N(C)CC(=O)Nc3ccc(F)cc3)c(C)c2c1`?
ELG1 DNA repair: 7.3%; DT40 TDP1 CPT: -20.8%; TDP1 cell noCPT: -27.0%; IL1B secr inh: -7.9

What do the screens show for `O=C(O)C1CCC[C@@H]2[C@@H]3CC(CN12)[C@@H]1CCCCN1C3` (stereo partly drawn)?
Gal4-VP16 FLuc: -1.0%; RORgamma inh: -13.0%; DT40 TDP1 CPT: -27.4%[9.04 µM]; TDP1 cell noCPT: -20.8%[9.04 µM]

How did COc1ccc(/C=C(\C#N)C(=O)NCc2ccccc2)cc1 do in these assays?
Gal4-VP16 FLuc: -26.3%; ELG1 DNA repair: -2.3%; RORgamma inh: inconclusive; DT40 TDP1 CPT: -1.0%; TDP1 cell noCPT: 5.4%; IL1B secr inh: -19.6

How did CCOC(=O)C1CCCN(C(=S)Nc2ccc(Nc3ccccc3)cc2)C1 (stereo not drawn) do in these assays?
Gal4-VP16 FLuc: 2.4%; ELG1 DNA repair: inconclusive; RORgamma inh: inconclusive; DT40 TDP1 CPT: inconclusive; TDP1 cell noCPT: 23.1µM*; IL1B secr inh: -96.4*

Results for COc1cc(C2C(C#N)=C(N)OC3=C2C(=O)CC(C)(C)C3)cc([N+](=O)[O-])c1O (stereo not drawn) ?
Gal4-VP16 FLuc: -3.4%; ELG1 DNA repair: -17.8%; RORgamma inh: 7.2%; DT40 TDP1 CPT: 0.6%; TDP1 cell noCPT: 26.7%; IL1B secr inh: -20.5

Results for CS(=O)(=O)Nc1cccc(-c2cncnc2-n2ccnc2)c1 ?
Gal4-VP16 FLuc: -7.3%; RORgamma inh: -11.8%; DT40 TDP1 CPT: 4.6%; TDP1 cell noCPT: 1.1%

What do the screens show for `COc1ccc(CCNC(=O)c2ccc(Cl)cc2Cl)cc1`?
Gal4-VP16 FLuc: -24.4%; ELG1 DNA repair: 4.9%; RORgamma inh: 14.9%; DT40 TDP1 CPT: inconclusive; TDP1 cell noCPT: -10.8%; IL1B secr inh: -26.7

What do the screens show for `COc1ccc(C(=O)NNC(=O)c2ccccn2)cc1`?
Gal4-VP16 FLuc: 5.62µM*; ELG1 DNA repair: inconclusive; RORgamma inh: 7.08µM*; DT40 TDP1 CPT: -17.4%; TDP1 cell noCPT: -25.0%; IL1B secr inh: -18.0

What do the screens show for `COc1ccc2c(c1)C(=O)O[C@@H](c1ccccc1)C[C@@H](O)C(=O)CC2`?
DT40 TDP1 CPT: -17.0%; TDP1 cell noCPT: inconclusive; IL1B secr inh: 8.7

Results for CCOC(=O)c1ccc(NC(=O)c2nc[nH]c2C(=O)NC[C@@H](C)O)cc1 ?
DT40 TDP1 CPT: 6.4%; TDP1 cell noCPT: -21.9%; IL1B secr inh: -17.6

Results for CCN(Cc1ccccc1)S(=O)(=O)c1ccc(F)c(C(=O)Nc2ccc(C(C)C)cc2)c1 ?
DT40 TDP1 CPT: 14.6µM*; TDP1 cell noCPT: 18.4µM*

Results for CCn1nc(C)c(CN2CCc3c([nH]c4ccccc34)C2c2ccc(F)c(OC)c2)c1C (stereo not drawn) ?
Gal4-VP16 FLuc: 3.7%; ELG1 DNA repair: inconclusive; RORgamma inh: -0.2%; DT40 TDP1 CPT: 29.1µM*; TDP1 cell noCPT: 11.6µM*; IL1B secr inh: -15.3

Results for O=C1COc2ccc(C(=O)COC(=O)/C=C/c3ccc(Br)o3)cc2N1 ?
ELG1 DNA repair: inconclusive; DT40 TDP1 CPT: -29.0%; TDP1 cell noCPT: -25.5%; IL1B secr inh: 0.0

What do the screens show for `O=c1cc(CN2CCN(S(=O)(=O)c3cccc(Cl)c3)CC2)c2ccc(O)cc2o1`?
ELG1 DNA repair: inconclusive; DT40 TDP1 CPT: inconclusive; TDP1 cell noCPT: 18.4µM*; IL1B secr inh: 0.8

Results for CN(CCc1ccccc1)C(=O)c1ccc(NC(=O)Cc2cccc(NC(=O)C3CCN(C(=O)c4ccccc4)CC3)c2)cc1 ?
DT40 TDP1 CPT: inconclusive; TDP1 cell noCPT: inconclusive; IL1B secr inh: -9.1
